High-throughput results (PubChem)
A selection: hits, their analogues and other compounds. The true share with any hit is near 2.4%.
FEN1 inh = human FEN1 inhibition; P39748; Recombinant FEN1 flap cleavage, fluorescence, 15 min; Potency, µM (doses to about 114 µM), without a hit: at the highest dose activity change, negative = inhibition, usual class: inhibitors; 390,000 compounds, 0.35% hits; also: % is scaled to controls: 0 for no effect and ±100 for the full control effect; nearly all actives have a fitted effect of over 65% in size
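Steps: FEN1 (10 nM) dispensed; compound added by pin tool; 15 min at room temperature; substrate added to 50 nM final; reads at 0 min and 15 min; data normalized and fitted (four-parameter Hill).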
Pol beta inh = blocks human DNA polymerase beta activity; P06746; Pol beta primer extension/strand displacement, fluorescence kinetic; Potency, µM (titrated, usually from 114 µM), for inactives: at the top dose activity change, negative = inhibition, usual class: inhibitors; 340,000 compounds, 1.3% hits; AID 485314; also: % is scaled to controls: 0 for no effect and ±100 for the full control effect
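Reaction started by 50 nM substrate onto compound-treated Pol beta (10 nM, 15 min preincubation, room temperature); plates read at 0 min and 10 min. Normalized concentration-effect data fitted by four-parameter Hill equation.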
Pol eta inh-1 = DNA polymerase eta (human) inhibition; recombinant Pol eta, fluorescent DNA replication assay; Potency, µM (series often up to 114 µM), inactives show top-dose activity change, negative = inhibition, usual class: inhibitors; 390,000 compounds, 1.2% hits; AID 588591; also: % is scaled to controls: 0 for no effect and ±100 for the full control effect
Target sequence (Q9Y253 whole entry, looked up): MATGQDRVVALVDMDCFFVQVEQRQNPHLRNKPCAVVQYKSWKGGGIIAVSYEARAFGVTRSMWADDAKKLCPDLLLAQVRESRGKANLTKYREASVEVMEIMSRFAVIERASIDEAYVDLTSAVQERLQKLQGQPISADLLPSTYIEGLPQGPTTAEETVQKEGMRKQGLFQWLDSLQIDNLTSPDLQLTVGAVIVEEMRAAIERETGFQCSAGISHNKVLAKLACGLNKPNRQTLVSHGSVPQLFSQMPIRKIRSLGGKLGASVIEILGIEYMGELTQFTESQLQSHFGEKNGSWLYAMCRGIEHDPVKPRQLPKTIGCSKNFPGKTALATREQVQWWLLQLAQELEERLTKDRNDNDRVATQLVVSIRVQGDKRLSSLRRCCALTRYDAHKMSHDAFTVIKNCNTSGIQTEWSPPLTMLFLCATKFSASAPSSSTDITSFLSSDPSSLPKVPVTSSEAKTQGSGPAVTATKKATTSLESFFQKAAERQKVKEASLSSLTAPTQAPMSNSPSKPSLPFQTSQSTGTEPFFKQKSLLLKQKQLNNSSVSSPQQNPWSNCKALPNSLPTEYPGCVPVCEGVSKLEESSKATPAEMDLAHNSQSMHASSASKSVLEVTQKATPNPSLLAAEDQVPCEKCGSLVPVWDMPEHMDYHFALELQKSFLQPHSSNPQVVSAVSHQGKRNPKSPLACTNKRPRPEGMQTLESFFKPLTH
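Pol eta (10 nM) was preincubated with compounds for 15 min at room temperature, after which fluorescent replication substrate (50 nM final) was added to start the reaction. Fluorescence was read kinetically at 0 and 10 min.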
WRN helicase inh = inhibitors of human WRN helicase; 360,000 compounds, 0.46% hits; Potency, µM (doses to about 114 µM), for inactives: at the highest dose activity change, negative = inhibition, usual class: inhibitors; AID 651768; WRN helicase unwinding, fluorescent forked duplex, kinetic; Q14191; also: % is scaled to controls: 0 for no effect and ±100 for the full control effect; nearly all actives have a fitted effect of over 55% in size
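WRN at 20 nM final preincubated with compound 15 min at room temperature; reaction started with 100 nM fluorophore/quencher forked duplex oligonucleotide and 2 mM ATP final. Unwinding followed kinetically by red fluorescence (ex 525, em 598 nm).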
Pol iota inh = inhibitors of human DNA polymerase iota | Pol iota fluorescent replication assay, 10 min | AID 588590 | 390,000 compounds, 1% hits | Potency, µM (top dose mostly 115 µM), for inactives: at the highest dose activity, negative = inhibition, usual class: inhibitors
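Pol iota at 10 nM preincubated 15 min with compounds at room temperature; reaction started with fluorescent substrate, 50 nM final. Fluorescence read kinetically at 0 and 10 min; buffer-only wells as negative control.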
Pol kappa inh-1 = DNA polymerase kappa (human) inhibition. 400,000 compounds, 0.53% hits. Potency, µM (titrated, usually from 107 µM), for the others: at the highest dose activity, negative = inhibition, most hits filed as inhibitors. Q9UBT6. purified Pol kappa, fluorescent DNA synthesis assay, 10 min. AID 588579; also: % is scaled to controls: 0 for no effect and ±100 for the full control effect
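Here, compound and 10 nM enzyme are combined for 15 min at room temperature; adding 50 nM substrate (final) starts DNA synthesis, tracked by fluorescence at 0 and 10 min against buffer-only wells.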
Pol kappa inh-2 = Pol kappa (human) inhibition, cherry-pick confirmation; shares compounds with Pol eta inh-1; purified Pol-kappa, fluorescent strand-displacement substrate; Potency, µM, actives largely listed as inhibitors; 920 compounds, 76% hits
Pol eta inh-2 = Pol eta (human) inhibition, cherry-pick confirmation | AID 720502 | shares compounds with Pol eta inh-1 | Potency, µM, hits mostly inhibitors | 2,600 compounds, 64% hits | Pol eta primer extension, TAMRA/BHQ fluorescence, 10 min
* = called active by the depositor; ? = inconclusive; nt = no result given; [ ] = another dose, or the depositor's remark. Calls follow the shape of the dose curve; as a rule, active = well fitted curve in the direction sought with a large enough effect; inconclusive = small, poorly fitted or top-dose-only effect, or another doubt; inactive = no such curve, though single readings can be large; an effect the other way counts as inactive or inconclusive. Potency is read from the fitted curve at half-maximal effect.

SMILES | FEN1 inh | Pol beta inh | Pol eta inh-1 | WRN helicase inh | Pol iota inh | Pol kappa inh-1 | Pol eta inh-2 | others
CCN(CC)CCOCCOC(=O)C(CC)(CC)c1ccccc1 (tested in a mixture with another compound) | nt | nt | nt | nt | nt | -12%[60.1 µM] | nt
COc1ccccc1N1CCN(CC2CN3C(=O)N(C)c4ccccc4C3=N2)CC1 (stereo unspecified) | nt | nt | nt | nt | nt | 0%[19.4 µM] | nt
Cc1c(Cl)cnc(NC(=O)COC(=O)[C@@H](NC(=O)c2ccco2)C(C)C)c1Cl | -20% | nt | 50µM* | -8%[11.6 µM] | ? | -17% | ? | Pol kappa inh-2=?
CCOc1cc(/C=C2\SC(=O)N(CC(=O)Nc3ccccc3F)C2=O)cc([N+](=O)[O-])c1O | 50µM* | -6% | ? | -7%[57.1 µM] | 11µM* | -20% | nt | Pol kappa inh-2=?
COCCn1c(SCc2nc3sc(C(=O)OC)c(C)c3c(=O)[nH]2)nc2ccccc21 | -13% | -5% | ? | -5% | 4% | -1% | nt
COc1ccc(/C=C2/SC(=S)N(Cc3ccccc3)C2=O)cc1O | -17% | 5% | -2% | -6% | -23% | -7% | nt
O=C(Nc1nnc(S(=O)(=O)N2CCOCC2)s1)c1ccccc1 | -2% | ? | 40µM* | -8%[11.6 µM] | ? | ? | ? | Pol kappa inh-2=38*
COc1cc(/C=C/C(=O)c2ccc(NS(=O)(=O)c3ccc(C)cc3)cc2)cc(OC)c1O | ? | -14% | 10µM* | ? | ? | -13% | ?
COc1cc2c(=O)n(Cc3ccccc3Cl)c(=O)n(CC(=O)Nc3ccc(C)c(C)c3)c2cc1OC | -9% | 21% | 4% | nt | 9% | 12% | nt
O=C(O)C1Cc2ccccc2CN1C(=O)COc1ccc(Br)cc1 (stereo unspecified) | 0% | 32µM* | 10µM* | -19% | ? | 79µM* | 27*
O=C1Nc2ccccc2SC(c2ccccc2)C1O (stereo unspecified) | ? | 22µM* | 2.8µM* | ? | ? | 79µM* | ?
Cc1ccc2nc3sc(C(=O)NCc4ccco4)cc3cc2c1 | nt | nt | nt | nt | nt | nt | 76*
Cc1ccc(-c2oc3ncnc(N)c3c2-c2ccc(C)cc2)cc1 | -1% | 2% | -8% | -4% | ? | 0% | nt
COc1cccc(NC(=O)CSc2nccn2C2CCCC2)c1 | -4% | 11% | -15% | nt | -12% | -5%[60.1 µM] | nt
Cc1cccc(COc2ccc(-c3cc(C(F)(F)F)n4nc(C)cc4n3)cc2)c1 | -8% | 37% | -16% | nt | 11% | -4% | nt
Fc1ccc(COc2cccc3cccnc23)cc1 | -5% | 15% | -7% | 4% | 82% | 4% | nt
O[C@@H]1CO[C@H]2C1OC[C@@H]2O (stereo partly specified) | nt | nt | nt | nt | nt | -15%[60.1 µM] | nt
CC(C)(C)OC(=O)N1CCC(c2c(C(=O)N3CCN(C(=O)c4ccco4)CC3)cnn2-c2cccc(F)c2)CC1 | 3% | -16% | -12% | nt | 25% | 5% | nt
CCOc1ccc2cc(C#N)c(SCC(=O)OCc3ccccc3)nc2c1 | 5% | nt | nt | nt | 2% | -6% | nt
Cc1ccnc(NS(=O)(=O)c2ccc(NC(=O)c3ccc(N4C(=O)CCC4=O)cc3)cc2)n1 | -2% | ? | 8.9µM* | ? | ? | ? | 67*
O=C1C2C(C(=O)N1Cc1ccco1)C1C=CC2C12CC2 (stereo unspecified) | 11% | 10% | -10% | -5% | -3% | 17% | nt
CC(C)CSC1=NSC2=NC(=O)/C(=C\c3coc4ccccc4c3=O)C(=N)N12 | ? | 45µM* | 18µM* | ? | ? | -30% | 76*
O=C(NCCn1cc(SCc2ccc(Br)cc2)c2ccccc21)c1cccs1 | 1% | -1% | -23% | nt | 8% | 0% | nt
Cc1ccc(-n2c(O)c(C=NC3CCS(=O)(=O)C3)c3ccccc3c2=O)cc1C (stereo unspecified) | 0% | 0% | 6% | -12% | -5% | -9% | nt
CC1=NOC(=O)/C1=C\c1ccc(-c2ccc(Br)cc2)o1 | ? | 32µM* | 20µM* | ? | ? | -14% | 85*
SMILES | FEN1 inh | Pol beta inh | Pol eta inh-1 | WRN helicase inh | Pol iota inh | Pol kappa inh-1 | Pol eta inh-2 | others
COC(=O)C/C=N/N=C1/NC(=O)/C(=C/C(=O)O)S1 | 50µM* | 40µM* | 40µM* | -33% | 14µM* | 45µM* | 48*
O=C(O)c1ccc(Cl)c(S(=O)(=O)Nc2ccc3cn[nH]c3c2)c1 | -12% | 22µM* | 18µM* | -14% | ? | ? | ?
Nc1nc(NCc2ccc(Cl)cc2Cl)c2[nH]cnc2n1 | -8% | nt | nt | nt | -9% | -1% | nt
COc1cc2c(cc1OC)C(COc1ccc3c(C)cc(=O)oc3c1)N(C(=O)c1ccccc1F)CC2 (stereo unspecified) | -6% | 1% | -16% | nt | 3% | -1% | nt
O=C(O)c1ccc(S(=O)(=O)N[C@H](Cc2ccc(O)cc2)C(=O)O)cc1 | nt | nt | nt | nt | nt | nt | 34*
COc1cc(C=O)cc(OC)c1[N+](=O)[O-] | 11% | nt | nt | nt | 11% | -4% | nt
CC(=O)Nc1ccc(Nc2nc3ccccc3nc2NS(=O)(=O)c2ccc(Cl)c([N+](=O)[O-])c2)cc1 | -25% | nt | 22µM* | ? | ? | ? | ?
Cc1ccc2c(=O)cc(C(=O)Nc3nc4ccc(Cl)cc4s3)oc2c1C | ? | 6.3µM* | 79µM* | nt | ? | ? | ?
Cc1[nH]c2ccccc2c1/C=N/Nc1cccc(C(=O)O)c1 | -20% | ? | 56µM* | -12% | ? | ? | ?
COc1ccc(CNc2ncnc3ccc(-c4ccc(N(C)C)cc4)cc23)c(OC)c1 | nt | nt | nt | nt | nt | -6%[60.1 µM] | nt
COc1ccc(NC(=O)c2ccc(Cl)nc2)cc1S(=O)(=O)N1CCOCC1 | -2% | nt | -13% | 0% | ? | -14% | nt
O=C(O)/C=C1\NC(=O)c2ccccc21 | -6% | 13% | 4% | 2% | -4% | -10% | nt
C/C(N)=C(/C#N)C(=O)COC(=O)C1Cc2ccccc2CN1S(C)(=O)=O (stereo unspecified) | 0% | 40µM* | 20µM* | -32% | 22µM* | ? | 67*
COc1ccc(/C=N/Nc2nc(C(=O)O)cs2)cc1 | 1% | ? | 32µM* | -14% | 20µM* | ? | ?
